This note sets out measurements from PubChem BioAssay AID651598 (Sanford-Burnham Center for Chemical Genomics, 2012).

“And” between values parts separate entries of the source, which are not always exact repeats. Equal values may be shown once.

Sequence of C-X-C chemokine receptor type 6 (Homo sapiens) (O00574 whole entry, looked up): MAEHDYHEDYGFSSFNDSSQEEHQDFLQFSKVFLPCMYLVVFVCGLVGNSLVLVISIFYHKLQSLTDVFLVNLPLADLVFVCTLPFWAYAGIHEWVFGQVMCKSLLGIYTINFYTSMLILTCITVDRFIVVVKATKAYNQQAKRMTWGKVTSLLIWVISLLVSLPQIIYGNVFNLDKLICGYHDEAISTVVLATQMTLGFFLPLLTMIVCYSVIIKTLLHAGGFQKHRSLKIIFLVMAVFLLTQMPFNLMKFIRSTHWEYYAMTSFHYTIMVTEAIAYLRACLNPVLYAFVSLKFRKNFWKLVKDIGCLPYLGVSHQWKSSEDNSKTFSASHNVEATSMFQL

This test concerns the target C-X-C chemokine receptor type 6 (Homo sapiens) (UniProt O00574). As to the kind of experiment: apelin receptor (APJ) antagonists, SAR follow-up, counter-screen for CXCR6 antagonist project, cell-based, beta-arrestin, DiscoveRx, panel, CHO-K1 (AID 651598). Particulars: CHO-K1 PathHunter beta-arrestin luminescence, antagonist mode; run 1, at 80 µM (top of the series).
One may read the inhibition as the drop in the measured response relative to a control, in per cent. High values mean strong suppression, low ones little suppression. For the compound `COc1cc(C(=O)NC2CC3CCC(C2)N3CC(=O)Nc2ccccc2)cc(OC)c1OC` (stereo not drawn), the inhibition is 59.5% and 13.9%. Compound `COc1cc(C(=O)NC2CCN(CC(=O)Nc3ccccc3)CC2)cc(OC)c1OC` came in with an inhibition of 4.26%. Regarding `COc1cc(C(=O)NC2CC3CCCC(C2)N3CC(=O)Nc2ccccc2)cc(OC)c1OC` (stereo not drawn), the inhibition was 89.3% and 49.6% and 26.4%.
